Only some compounds are listed: those with a hit (about 3.4% of all), similar ones and a draw of the others.
Giardia FBPA inh-1 – blocks Giardia fructose-bisphosphate aldolase activity. A8B2U2. purified Giardia FBPA. Potency, µM (doses to about 59.6 µM), for the others: at the highest dose activity, negative = inhibition, usual class: inhibitors. hit rate 0.71% among 290,000; further: nearly all actives have a fitted effect of over 55% in size
Target sequence (A8B2U2 whole entry, looked up): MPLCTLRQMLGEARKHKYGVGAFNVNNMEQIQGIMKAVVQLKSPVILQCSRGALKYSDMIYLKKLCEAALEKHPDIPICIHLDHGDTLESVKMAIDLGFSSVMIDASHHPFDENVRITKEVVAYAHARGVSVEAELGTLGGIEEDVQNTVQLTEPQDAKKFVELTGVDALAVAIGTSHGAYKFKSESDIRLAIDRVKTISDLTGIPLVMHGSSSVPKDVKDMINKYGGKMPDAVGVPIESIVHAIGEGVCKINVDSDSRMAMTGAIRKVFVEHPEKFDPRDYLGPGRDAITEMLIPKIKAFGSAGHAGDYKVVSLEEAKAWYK
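40 nM FBPA preincubated 10 min at RT with compound (up to 57.5 uM final), then substrate plus GAPDH/TPI/NAD/arsenate coupling and diaphorase/resazurin added. Fluorescence read after 20 min at RT, 525/598 nm.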
Sm TGR block – blocks Schistosoma mansoni thioredoxin glutathione reductase; purified TGR, DTNB reduction, TNB absorbance 405 nm; Potency, µM (highest dose often 114 µM), for the others: top-dose activity change, negative = inhibition, usual class: inhibitors; hit rate 3% among 360,000; AID 485364; further: nearly all actives have a fitted effect of over 60% in size
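TGR 20 nM + NADPH 100 uM (dispensed conc.), cpd preinc 15 min RT; start with NADPH (500 uM addition) then DTNB (15 mM addition). Kinetic TNB absorbance, 405 nm filter. Four-parameter Hill fit across titration.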
AmpC inh no detg – blocks E. coli AmpC beta-lactamase in detergent-free assay; P00811; AmpC nitrocefin hydrolysis, absorbance 480 nm, 0.0001% Triton; Potency, µM (series often up to 57.1 µM), inactives show top-dose activity change, negative = inhibition, most hits filed as inhibitors; hit rate 0.52% among 330,000;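 further: plate controls were no compound for no effect and no enzyme for full effect; nearly all actives have a fitted effect of over 20% in size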
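20 mM phosphate pH 7.0 + 0.01% (detergent screen) or 0.0001% Triton X-100; 5.3 nM AmpC reagent; cpd preinc 15 min RT; nitrocefin (800 uM stock) to start; A480 q20 s × 4 min; Activity was normalised to no-enzyme and no-compound control wells.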
AmpC inh detg – blocks E. coli AmpC beta-lactamase in detergent assay; hit rate 0.041% among 370,000; P00811; AID 485294; AmpC hydrolysis of nitrocefin, absorbance 480 nm, 0.01% Triton; Potency, µM (highest dose often 114 µM), without a hit: top-dose activity change, negative = inhibition, hits mostly inhibitors;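 further: 0% = no-compound wells and -100% = no-enzyme wells; nearly all actives have a fitted effect of over 25% in size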
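AmpC (5.3 nM in the dispensed reagent) in 20 mM phosphate pH 7.0 with 0.01% (detergent screen) or 0.0001% Triton X-100 was preincubated with compounds for 15 min at room temperature. Nitrocefin was then added from an 800 uM solution, and hydrolysis was followed at 480 nm.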
RE007 growth inh – less growth of the S. pombe RE007 Vpr strain. S. pombe RE007 Vpr strain, BacTiter-Glo ATP luminescence, 24 h. Potency, µM (highest dose often 92.2 µM), for the others: top-dose activity change, negative = less growth, hits mostly inhibitors. hit rate 0.21% among 360,000; active means well fitted falling curve with a large enough effect; inconclusive means small, poorly fitted or top-dose-only effect; inactive means no such curve, though single readings can be large or run the other way; further: nearly all actives have a fitted effect of over 50% in size
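Fission yeast RE007 carrying one integrated HIV-1 vpr copy, seeded at OD 0.01 in PMG+AL medium with 23 nL pinned compound. Grown 24 h at 30 degrees; viability read by BacTiter-Glo luminescence after 5 min.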
Giardia growth – blocks growth of Giardia lamblia trophozoites | shares compounds with Giardia FBPA inh-1 | hit rate 5% among 1,500 | Giardia lamblia trophozoite growth inhibition | AID 2785 | Potency, µM (highest dose often 57.5 µM), inactives show at the top dose activity change, negative = inhibition, usual class: inhibitors;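 further: trophozoites exposed to compound for 48 h at 37 °C; nearly all actives have a fitted effect of over 70% in size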
Mammalian tox – toxic to mammalian cells in Giardia aldolase counter-screen | shares compounds with Giardia FBPA inh-1 | mammalian cell viability counter-screen, qHTS | Potency, µM (top dose mostly 57.5 µM), for the others: at the top dose viability change, negative = toxicity, hits mostly inhibitors | hit rate 4% among 1,500;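 further: Chinese hamster ovary cells used as mammalian cytotoxicity surrogate; viability measured as cellular ATP by luminescence; compound exposure lasted 48 h before reading; nearly all actives have a fitted effect of over 60% in size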
Giardia FBPA inh-2 – confirmation of Giardia fructose-bisphosphate aldolase inhibitors. shares compounds with Giardia FBPA inh-1. purified Giardia aldolase enzyme activity, qHTS. Potency, µM (doses to about 57.5 µM), inactives show top-dose activity change, negative = inhibition, most hits filed as inhibitors. hit rate 5% among 1,500. AID 2787; further: nearly all actives have a fitted effect of over 45% in size
Rabbit aldolase – blocks rabbit muscle aldolase in Giardia aldolase selectivity test | shares compounds with Giardia FBPA inh-1 | Rabbit muscle FBPA enzyme inhibition, selectivity counter-screen | Potency, µM (top dose mostly 57.5 µM), for the others: at the highest dose activity, negative = inhibition, usual class: inhibitors | hit rate 4% among 1,500 | AID 2794; further: nearly all actives have a fitted effect of over 60% in size
Target sequence (P00883 whole entry, looked up): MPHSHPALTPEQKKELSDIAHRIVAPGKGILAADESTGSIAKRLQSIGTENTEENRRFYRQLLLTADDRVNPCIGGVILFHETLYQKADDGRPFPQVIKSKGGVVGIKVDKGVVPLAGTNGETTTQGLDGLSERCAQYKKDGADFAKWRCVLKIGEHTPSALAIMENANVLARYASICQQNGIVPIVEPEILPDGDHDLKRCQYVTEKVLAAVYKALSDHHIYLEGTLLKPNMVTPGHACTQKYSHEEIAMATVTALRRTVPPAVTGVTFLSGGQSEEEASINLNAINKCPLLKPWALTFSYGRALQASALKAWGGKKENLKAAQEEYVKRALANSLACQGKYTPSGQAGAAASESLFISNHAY
GAPDH counter – counter-screen for Giardia aldolase inhibitors: GAPDH coupling enzyme. shares compounds with Giardia FBPA inh-1. GAPDH coupling enzyme counterscreen, biochemical, qHTS. Potency, µM (top dose mostly 57.5 µM), inactives show at the highest dose activity change, negative = inhibition, most hits filed as inhibitors. hit rate 6% among 1,500; further: nearly all actives have a fitted effect of over 55% in size
An asterisk follows results filed as active; ? = inconclusive; . = no result shown; [ ] = dose if it differs, or a comment. Unless noted, the call rests on the fitted dose curve; in most records, active means well fitted curve in the direction sought with a large enough effect; inconclusive means small, poorly fitted or top-dose-only effect, or another doubt; inactive means no such curve, though single readings can be large; an effect the other way counts as inactive or inconclusive. Unless noted, on the % scale 0 is the no-effect control and ±100 the full control effect; potency means the concentration at half of the fitted maximal effect.

SMILES	Giardia FBPA inh-1	Sm TGR block	AmpC inh no detg	AmpC inh detg	RE007 growth inh	Giardia growth	Mammalian tox	Giardia FBPA inh-2	Rabbit aldolase	GAPDH counter
O=C1Cc2cc(S(=O)(=O)NCc3ccccc3Cl)cc3c2N1CCC3	.	12.1%	-50.5%	2.3%	-1.9%	.	.	.	.	.
CCn1ncc(NC(=S)Nc2ccc(OC)c(OC)c2)c1C(N)=O	15.8µM*	20.3%[57.1 µM]	-28.6%	4.1%	-12.8%	-29.8%	-5.9%	-15.3%	-4.9%	-4.6%
O=C(CSc1nc(-c2ccccc2)nc2c1Cc1ccccc1O2)Nc1ccc(C(=O)O)cc1	-6.9%	1.6%	-28.5%	?	4.7%	.	.	.	.	.
Cc1ccc(/C=C/c2nnc(-c3cccc(C)c3)o2)cc1	-0.6%	-0.3%	-24.4%	-0.4%	8.0%	.	.	.	.	.
CCOC(=O)C1=C(C)NC(C)=C(C(=O)OCC)C1c1cn(-c2ccccc2)nc1-c1ccco1	0.6%	-23.9%	-8.9%	-14.6%	7.3%	.	.	.	.	.
Oc1c(Cl)cc(Cl)cc1/C=N/c1nc(-c2ccc(Cl)cc2)cs1	-3.4%	?	?	3.6%	-24.7%	.	.	.	.	.
COc1cc(N=c2ssnc2Cl)c(OC)cc1Cl	?	?	-7.9%	3.4%	?	.	.	.	.	.
CC(Cc1ccccn1)NC(=O)c1ccc(OC2CCN(Cc3ccccn3)CC2)cc1 (centres undefined)	.	-20.2%	34.5%	2.6%	-11.3%	.	.	.	.	.
CN(C)S(=O)(=O)c1ccc(NC(=S)NC(=O)c2cccs2)cc1	17.7µM*	?	-34.5%	10.3%	-22.6%	-8.7%[10.4 µM]	-17.3%	7.0%	5.3%	11.2%
CCCn1c(N)c(N(CCOC)C(=O)CSCC(=O)Nc2ccc(OC)cc2)c(=O)[nH]c1=O	.	-2.8%	-14.7%	-1.2%	-10.5%	.	.	.	.	.
CCOC(=O)c1c(-c2ccc(Cl)cc2)csc1NC(=O)CNCc1ccco1	15.8µM*	5.8%	-12.9%	-11.1%	5.2%	-2.7%	-26.1%	-8.2%	-2.9%	-2.0%
O=C(CSc1cccc2cccnc12)Nc1cc(C(=O)O)cc(C(=O)O)c1	25.1µM*	-21.1%	-10.0%	-12.3%	2.6%	-0.7%	-4.8%	8.2%	12.3%	17.6%
COc1ccc([C@@H]2[C@@H]3C(=O)N(C(C)(C)C)C(=O)[C@@H]3[C@]3(C)C(=O)N(c4ccccc4)C(=O)N23)cc1	1.3%	5.0%	116.3%	-13.6%	-6.6%	.	.	.	.	.
COc1cccc(C2CC(=O)N3CN(c4ccccc4F)CSC3=C2C#N)c1 (centres undefined)	3.15µM*	35.5µM*	-41.7%	?	-17.6%	-6.6%[10.4 µM]	18.7%	-20.3%	-26.2%	-5.9%
CCOc1cc(/C=N/Nc2nnc(C)n2N)ccc1OC(C)=O	15.8µM*	-5.0%	-6.2%	-6.9%	-6.2%	2.5%[38.3 µM]	-17.1%	5.8µM*	5.8µM*	6.51µM*
Cn1nnc(NC(=S)NC(=O)c2cccs2)n1	1.99µM*	?	-44.3%	-0.2%	-3.5%	-7.8%	4.2%	-1.3%	6.7%	7.4%
Cc1ccc(Nc2cc(C)nn2-c2nc(C)cc(=O)[nH]2)cc1	-27.8%	-0.6%	5.7%	?	?	?	2.91µM*	-4.1%	-14.1%	-26.5%
CCC(=O)Nc1cccc(C2=NOC3(C2)C[C@@H](C(N)=O)N(C(=O)CC)C3)c1 (some centres undefined)	-0.1%	-23.0%	-21.2%	2.0%	11.1%	.	.	.	.	.
COc1cc(OC)c(C2CC(=O)N3CN(C)CSC3=C2C#N)cc1OC (centres undefined)	0.561µM*	?	-18.0%	?	-7.7%	5.6%[38.3 µM]	-10.7%	?	-27.1%	?
CCCn1cnc2c(=S)nc(N)[nH]c21	4.46µM*	4.8%	-11.5%	-5.8%	35.1%	1.5%[38.3 µM]	-1.6%	?	1.7%	-14.6%
CCn1cc2nc(SCC(=O)Nc3ccc(C)cc3C)n(Cc3ccc(C)cc3)c(=O)c2n1	.	-1.9%	.	2.7%	.	.	.	.	.	.
CCc1nnc(N/N=C/c2ccc(O)c(OC)c2)n1N	20µM*	-19.8%	-22.4%	-17.6%	-5.3%	2.5%[10.4 µM]	0.6%	?	?	-20.0%
COc1ccc2[nH]cc(CCNc3ncnc4ccc(-c5ccoc5)cc34)c2c1	-1.5%	.	.	.	.	.	.	.	.	.
O=Nc1onc(-c2ccc([N+](=O)[O-])cc2)c1NO	14.1µM*	-5.7%	-33.9%	7.1%	-26.0%	?	1.3%	-14.5%	-3.7%	15.7%
N#CC1=C(N)OC2=C(CC/C2=C\c2ccccc2Cl)C1c1ccccc1Cl (centres undefined)	-10.4%	-31.1%	-57.3%	-2.8%	-24.7%	.	.	.	.	.
Cc1nc(C(=O)NNC(=O)c2ccc(Cl)cc2)cs1	17.7µM*	9.2%	-10.6%	2.1%	-16.2%	?	-26.1%	1.4%	6.4%	8.1%
Cc1nn(-c2ccccn2)c2c1-c1nc(N3CCOCC3)ncc1CC2	?	?	-2.9%	8.2%	-7.9%	.	.	.	.	.
CC1(C(=O)NCc2ccc3c(c2)OCO3)CCN1C(=O)CCc1ccc(Cl)cc1Cl (centres undefined)	.	.	.	.	3.2%	.	.	.	.	.
Nc1c(Cl)c(Cl)nc(C(=O)OCC(=O)NCc2ccccc2)c1Cl	.	1.4%	-27.3%	?	7.1%	.	.	.	.	.
O=C(O)CCCNc1cc(N2CCN(C(=O)c3ccco3)CC2)c2noc3c2c1C(=O)c1ccccc1-3	3.55µM*	6.31µM*	46.7%	0.6%	-6.3%	?	-18.0%	?	?	?

Bioassay records (PubChem BioAssay)
